The values below come from article PMC13083723 (Patterns, 2026).

Among all 5,400 compounds or so, about 190 (3.5%) showed an effect of 50% or more. The sample as a whole holds a higher share of strong results than the screen did.

This assay deals with Vero-E6. Nature of the assay: primary screen, phospholipidosis by LipidTOX staining; higher = more effect of the substance. Particulars: 10 µM. The protocol: To measure drug-induced PLD in Vero-E6 cells, we used the HCS LipidTOX Red Phospholipidosis Detection Reagent (Invitrogen, #H34351), which is non-toxic to cell growth and remains well retained after aldehyde fixation. In this setup, compounds (at 10 μM concentration) and controls (amiodarone: 10 μM concentration; DMSO: 0.1 v/v %) were added to clear-bottom, 384-well plates (PhenoPlate 384-well, black, optically clear flat bottom, tissue-culture treated, Revvity #6057302) using the Echo Liquid Handler (Labcyte).
Turning to `CN1[C@@H]2CC[C@H]1C[C@@H](OC(=O)c1c[nH]c3ccccc13)C2.CN1[C@@H]2CC[C@H]1C[C@H](OC(=O)c1c[nH]c3ccccc13)C2`, the result_ITMP is given as 19.1%.

Take `CC(=O)C1=C(O)[C@]2(C)C(=CC1=O)Oc1c(C(C)=O)c(O)c(C)c(O)c12`: the result_ITMP is recorded as -3.21%.

As to `c1cc2c(c(N3CCNCC3)c1)OCCO2`, the result_ITMP was -1.86%.

Regarding `COc1ccc2c(C)nc(Nc3nc(=O)c(C)c(C)[nH]3)nc2c1`, the result_ITMP is 0.3%.

With `COc1cc(N)c(Cl)cc1C(=O)OCCCN1CCCCC1`, the result_ITMP is 0.68%.

Consider `COCC(=O)O[C@]1(CCN(C)CCCc2nc3ccccc3[nH]2)CCc2cc(F)ccc2[C@@H]1C(C)C`, for which the result_ITMP turned out to be 88.2%.

Take `COc1cc(C(=O)OCCCN2CCCN(CCCOC(=O)c3cc(OC)c(OC)c(OC)c3)CC2)cc(OC)c1OC`: the result_ITMP worked out at 58.7%.

Take `CCCCCCCC(=O)N[C@H](CN1CCCC1)[C@H](O)c1ccc2c(c1)OCCO2`: the result_ITMP is on record as 51.9%.

Regarding `c1cnc2c([O][Ga]([O]c3cccc4cccnc34)[O]c3cccc4cccnc34)cccc2c1`, the result_ITMP is on record as 5.3%.

For the compound `COc1ccc2c(c1)c(C1=C(c3c[nH]c4ccccc34)C(=O)NC1=O)cn2CCCN(C)C`, the result_ITMP came out at 120%.

Turning to `Cc1cccn2c(=O)c(-c3nn[n-]n3)cnc12`, the result_ITMP was -2.44%.

In the case of `Nc1c(S(=O)(=O)[O-])cc(Nc2cccc3ccccc23)c2c1C(=O)c1ccccc1C2=O`, the result_ITMP is on record as -11.1%.

For the compound `CCn1c(-c2ccc(Cl)cc2)n[nH]c1=O`, the result_ITMP came out at -4.76%.

On to `CNC(=O)CN1CCC(Oc2cc3c(Nc4cccc(Cl)c4F)ncnc3cc2OC)CC1`, for which the result_ITMP was 27.2%.

Turning to `CCCCCCCCCCCCCCCC=O`, the result_ITMP was -3.07%.

For `C[C@H]1[C@H](C)CC[C@]2(C(=O)O)CC[C@]3(C)C(=CC[C@@H]4[C@@]5(C)C[C@@H](O)[C@H](O)[C@@](C)(CO)[C@@H]5CC[C@]43C)[C@H]12`, the result_ITMP is -2.77%.

For the compound `CN1CCN(c2ccc(-c3cccc(CN4CCOCC4)c3)cc2NC(=O)c2c[nH]c(=O)cc2C(F)(F)F)CC1`, the result_ITMP is reported as -0.45%.

As for `O=C([O-])P(=O)([O-])[O-]`, the result_ITMP is -2.03%.

Regarding `COC(=O)C1=C(C)NC(C)=C(C(=O)O[C@H]2CCN(Cc3ccccc3)C2)[C@H]1c1cccc([N+](=O)[O-])c1`, the result_ITMP is listed as 21.2%.

As to `Cc1cc(CN)cc(C)c1NC(=O)c1ccc(-c2cc(Cl)ccc2Cl)o1`, the result_ITMP amounted to 36.2%.

For the compound `C=CCc1ccccc1OCC(O)CNC(C)C` (stereo not drawn), the result_ITMP is listed as 12.1%.

Consider `Cc1ccc(NC(=O)c2ccc(CN3CCN(C)CC3)cc2)cc1Nc1nc(-c2cccnc2)cs1`, for which the result_ITMP amounted to 54%.

`CO[C@H]1/C=C/O[C@@]2(C)Oc3c(C)c(O)c4c(O)c(cc([O-])c4c3C2=O)NC(=O)/C(C)=C\C=C\C(C)[C@H](O)[C@@H](C)[C@@H](O)[C@@H](C)[C@H](OC(C)=O)[C@@H]1C` (stereo partly drawn): the result_ITMP came to -1.11%.

With `CCCCN(CCCC)CCCOC(=O)c1ccc(N)cc1`, the result_ITMP is given as 4.87%.

In the case of `CCCCC[C@H](O)/C=C/[C@@H]1[C@H]2C/C(=C/CCCC(=O)[O-])O[C@H]2C[C@H]1O`, the result_ITMP is reported as 0.37%.

Regarding `CCc1cccc(CC)c1NC(=O)N1Cc2[nH]nc(NC(=O)c3ccc(N4CCN(C)CC4)cc3)c2C1`, the result_ITMP is 3.48%.

As to `CC#C[C@@H](CC(=O)[O-])c1ccc(OCc2cccc(-c3ccc(C(F)(F)F)cc3)c2)cc1`, the result_ITMP is 2.55%.

For the compound `CC(COc1ccccc1)N(CCCl)Cc1ccccc1` (stereo not drawn), the result_ITMP is listed as 0.48%.

For `CNCCC(Oc1ccccc1OC)c1ccccc1` (stereo not drawn), the result_ITMP is given as 13%.

Take `CN[C@@H]1C[C@@H](c2ccc(Cl)c(Cl)c2)c2ccccc21`: the result_ITMP was found to be 71.1%.

Consider `C[C@@H](O[C@H]1OCCN(Cc2nn[nH]c2CN(C)C)[C@H]1c1ccc(F)cc1)c1cc(C(F)(F)F)cc(C(F)(F)F)c1`, for which the result_ITMP turned out to be 71.2%.

Turning to `Oc1ccc2c3c1OC1C(O)CCC4(O)C(C2)N(CC2CCC2)CCC314` (stereo not drawn), the result_ITMP is recorded as 1.96%.

`CN1CCN(CCOc2cc(OC3CCOCC3)c3c(Nc4c(Cl)ccc5c4OCO5)ncnc3c2)CC1`: the result_ITMP came to 58.5%.

`CC(C)[C@@H]1C(=O)N(S(C)(=O)=O)[C@@H]2CCN(C(=O)/C=C/CN3CCCCC3)[C@H]21`: the result_ITMP is given as 0.42%.

In the case of `O=C(N[C@H](Cc1ccccc1)C(=O)O)c1sc2cc(F)ccc2c1Cl`, the result_ITMP is -1.39%.

As to `O=C1CN(/N=C/c2ccc(-c3ccc([N+](=O)[O-])cc3)o2)C(=O)[N-]1`, the result_ITMP worked out at -3.77%.

Turning to `CCCCOc1cc(C(=O)OCCN(CC)CC)ccc1N`, the result_ITMP is on record as 18.9%.

Consider `CC[C@]1(O)C[C@@H]2C[N@@](CCc3c([nH]c4ccccc34)[C@@](C(=O)OC)(c3cc4c(cc3OC)N(C=O)[C@H]3[C@@](O)(C(=O)OC)[C@H](OC(C)=O)[C@]5(CC)C=CCN6CC[C@]43[C@@H]65)C2)C1`, for which the result_ITMP is given as 1.05%.

Take `CN/C(=N\C#N)NCCSCc1nc[nH]c1C`: the result_ITMP is -2.74%.

Consider `NC(=O)OCCCc1ccccc1`, for which the result_ITMP is recorded as -6.09%.

On to `O[C@@H]1[C@H](O)[C@@H](CCl)O[C@H]1n1cnc2c(NC3CC4CCC3C4)ncnc21` (mixture of isomers), for which the result_ITMP is -1.27%.

As for `CCC[C@@H]1CC2=CC(=O)CC[C@]2(C)[C@H]2CC[C@@]3(C)[C@@H](CC[C@@]3(O)CCC(=O)[O-])[C@H]12`, the result_ITMP was -2.26%.

For `Cc1ccc(C(=O)Nc2ccc(CN3CCN(C)CC3)c(C(F)(F)F)c2)cc1C#Cc1cnc2cccnn12`, the result_ITMP turned out to be 11.4%.

As for `O=C([O-])[C@@H](O)[C@@H](O)[C@H](O)[C@@H](O)C(=O)[O-]`, the result_ITMP came to -1.82%.

Take `CC1(C)C(/C=C/C=C/C=C/C=C2/N(CCCCS(=O)(=O)[O-])c3ccc4ccccc4c3C2(C)C)=[N+](CCCCS(=O)(=O)[O-])c2ccc3ccccc3c21`: the result_ITMP is listed as -0.75%.

As to `O=C1[C@@H]2[C@H]3CC[C@H](C3)[C@@H]2C(=O)N1CCCCN1CCN(c2ncccn2)CC1`, the result_ITMP is recorded as -0.39%.

As for `O=C(CCc1ccncc1)NNC(=O)N1Cc2ccccc2Oc2ccc(Cl)cc21`, the result_ITMP is on record as -1.3%.

In the case of `CCN(CC)C(=S)[S-]`, the result_ITMP turned out to be -6.15%.
